PubChem BioAssay (NCI)
Compounds without any hit were thinned out: in the full panel of roughly 83,000, 20% have a hit.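 Values shown are percent growth following 48 h exposure of cells in 96-well plates to a single concentration of compound; below 10 was considered active.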 Activity calls are given as the source filed them.

The compounds below were run on SF-295 CNS (assay: NCI-60 one-dose screen, 48 h (100 = growth as untreated, 0 = no growth, -100 = all killed)). Conditions: 10 µM unless noted.
`C/C(CCC(=O)O)=N/Nc1ccc([N+](=O)[O-])cc1` was tested, and the growth was 2% (active). For `Nc1nc2c(c3ncncc13)C(c1cccc(C(F)(F)F)c1)Cc1ncncc1-2` (stereo not drawn), the growth was 11.9% (inactive). For `COc1ccc(-c2nc(SCC(C)C)nc(Nc3ccc([N+](=O)[O-])cc3)c2C#N)cc1`, the growth was 84.3% (inactive). In the case of `Cn1c2c(cc(S(=O)(=O)c3ccccc3)c1=O)CCc1c-2cnn1-c1ccc(Cl)cc1`, the growth is reported as -4.18% (active). `Nc1nc2c(c3cnccc13)C(c1cccc(Cl)c1)Cc1cnccc1-2` (stereo not drawn) was tested, and the growth was 8.34% (active). For `CCCCCSc1ccc2nc(NC(=O)OCCC)sc2c1`, the growth was 19.9% (inactive). In the case of `CCCCCSc1ccc2nc(NC(=O)OCC)sc2c1`, the growth is reported as 6.93% (active). `Cc1c(Cc2ccccc2)c(=O)oc2c(C)c(OCc3n[nH]c(=S)o3)ccc12` was tested, and the growth was 77% (inactive). In the case of `CCOC(=O)c1c(C)oc2ncnc(Nc3ccc(C(=O)NCCc4ccccc4)cc3)c12`, the growth is reported as 90.4% (inactive). For `COc1cc(/C=C/C(=O)c2ccc(F)cc2)ccc1OCCCCOc1cc2c(cc1OC)C(=O)N1CCCC1C=N2` (stereo not drawn), the growth was -29.1% (active). `C=C(C)[C@@H]1CC[C@]2(COC(=O)c3ccccc3C(=O)O)CC[C@]3(C)[C@H](CC[C@@H]4[C@@]5(C)CCCNC(C)(C)[C@@H]5CC[C@]43C)[C@@H]12` was tested, and the growth was 66.6% (inactive). In the case of `O=C(CCCC(=O)Nc1ccc(Cn2nnc3cc(Cl)c(Cl)cc32)cc1)Nc1ccc(CN2N=NC3C=C(Cl)C(Cl)=CC32)cc1` (stereo not drawn), the growth is reported as 71.9% (inactive). In the case of `CCS(=O)(=O)OCCO[C@H]1Cc2cc3ccc(=O)oc3cc2OC1(C)C`, the growth is reported as 101% (inactive).
